# Key:
# Assay in all cases: DAPPL (digital affinity profiling via proximity ligation, sequencing); 10 mM Tris-HCl pH 7.5, 50 mM NaCl, 1 mM DTT, 4% glycerol, room temperature, 30 min; GST-TFs on glutathione beads, 16-mer random dsDNA library, 0.1% formaldehyde crosslink after washing; high values mean tight binding
# [1] = biological target: T1, FLI1 (Homo sapiens, UniProt Q01543 1-452); settings: protein: recombinant; tags: N-terminal GST; dsDNA, one strand shown
# T1 sequence: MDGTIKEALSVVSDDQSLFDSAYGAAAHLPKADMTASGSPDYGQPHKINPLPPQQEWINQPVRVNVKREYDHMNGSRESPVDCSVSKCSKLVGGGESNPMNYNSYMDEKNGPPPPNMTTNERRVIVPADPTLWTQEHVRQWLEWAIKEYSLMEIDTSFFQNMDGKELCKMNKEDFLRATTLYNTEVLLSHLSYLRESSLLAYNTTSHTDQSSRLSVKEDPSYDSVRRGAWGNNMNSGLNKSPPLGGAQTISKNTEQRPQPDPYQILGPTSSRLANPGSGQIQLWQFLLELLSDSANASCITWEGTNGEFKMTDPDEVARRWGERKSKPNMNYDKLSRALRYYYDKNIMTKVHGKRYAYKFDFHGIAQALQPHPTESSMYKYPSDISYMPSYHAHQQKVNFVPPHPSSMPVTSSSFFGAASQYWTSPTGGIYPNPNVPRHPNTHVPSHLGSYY
# Summary of the method: (§1)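 Human transcription factors fused to GST were expressed in yeast, captured on glutathione beads, given DNA barcodes and pooled with a GST-only negative control. Pools were incubated with 200 nmole of a 16-mer random double-stranded DNA library in Tris/NaCl/DTT/glycerol buffer at room temperature for 30 min. They were then washed, crosslinked with 0.1% formaldehyde, proximity-ligated (BsaI/T4 ligase, 1 h, 37 °C), PCR-amplified and sequenced on an Illumina NextSeq500. Binding signal is each 6-mer's read frequency for a factor divided by its frequency for the GST control.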
# [2] = biological target: T2, ELK1 (Homo sapiens, UniProt P19419 1-428); settings: protein: recombinant; tags: N-terminal GST; dsDNA, one strand shown
# T2 sequence: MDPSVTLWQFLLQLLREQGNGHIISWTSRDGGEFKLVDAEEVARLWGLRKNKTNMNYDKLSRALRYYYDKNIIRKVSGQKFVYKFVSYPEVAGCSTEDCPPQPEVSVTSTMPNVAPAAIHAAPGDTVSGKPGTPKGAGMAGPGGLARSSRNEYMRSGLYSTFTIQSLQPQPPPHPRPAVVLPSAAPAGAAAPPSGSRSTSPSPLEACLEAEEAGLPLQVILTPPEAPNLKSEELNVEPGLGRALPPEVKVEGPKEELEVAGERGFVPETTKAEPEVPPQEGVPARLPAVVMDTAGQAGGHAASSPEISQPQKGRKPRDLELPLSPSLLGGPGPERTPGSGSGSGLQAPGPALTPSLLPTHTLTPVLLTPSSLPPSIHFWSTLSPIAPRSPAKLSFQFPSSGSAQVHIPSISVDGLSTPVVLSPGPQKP
# Summary of the method: as §1
# [3] = biological target: T3, GABPA (Homo sapiens, UniProt Q06546 1-454); settings: protein: recombinant; tags: N-terminal GST; dsDNA, one strand shown
# T3 sequence: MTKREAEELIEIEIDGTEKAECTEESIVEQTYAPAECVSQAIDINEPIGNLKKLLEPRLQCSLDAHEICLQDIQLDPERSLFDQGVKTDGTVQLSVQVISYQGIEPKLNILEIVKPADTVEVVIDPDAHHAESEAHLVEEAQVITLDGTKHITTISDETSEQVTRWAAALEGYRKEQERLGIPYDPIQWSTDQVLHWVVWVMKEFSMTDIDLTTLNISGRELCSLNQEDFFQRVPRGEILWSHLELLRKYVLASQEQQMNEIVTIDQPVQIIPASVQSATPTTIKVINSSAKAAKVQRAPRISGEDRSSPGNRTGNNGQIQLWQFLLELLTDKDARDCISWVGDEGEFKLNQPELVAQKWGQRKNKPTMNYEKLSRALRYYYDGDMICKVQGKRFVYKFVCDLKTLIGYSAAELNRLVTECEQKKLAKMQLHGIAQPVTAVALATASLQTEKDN
# Summary of the method: as §1
# [4] = biological target: T4, ERG (Homo sapiens, UniProt P11308 1-479); settings: protein: recombinant; tags: N-terminal GST; dsDNA, one strand shown
# T4 sequence: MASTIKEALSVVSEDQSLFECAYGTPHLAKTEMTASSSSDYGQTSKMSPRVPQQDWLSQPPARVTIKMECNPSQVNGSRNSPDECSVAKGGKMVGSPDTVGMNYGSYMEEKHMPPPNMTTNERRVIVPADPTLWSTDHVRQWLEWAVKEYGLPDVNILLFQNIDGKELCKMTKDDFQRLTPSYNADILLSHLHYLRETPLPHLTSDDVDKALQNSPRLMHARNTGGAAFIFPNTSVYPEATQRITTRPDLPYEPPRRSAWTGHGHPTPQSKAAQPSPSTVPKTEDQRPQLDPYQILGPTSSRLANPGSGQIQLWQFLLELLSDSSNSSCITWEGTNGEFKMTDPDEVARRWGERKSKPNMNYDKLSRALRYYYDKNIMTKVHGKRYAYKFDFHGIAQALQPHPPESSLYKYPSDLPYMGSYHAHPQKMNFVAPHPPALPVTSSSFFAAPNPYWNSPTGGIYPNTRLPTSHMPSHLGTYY
# Summary of the method: as §1
# [5] = biological target: ELF1 (Homo sapiens, UniProt P32519 1-619); settings: protein: recombinant; tags: N-terminal GST; dsDNA, one strand shown
# Chain of ELF1 (P32519 whole entry): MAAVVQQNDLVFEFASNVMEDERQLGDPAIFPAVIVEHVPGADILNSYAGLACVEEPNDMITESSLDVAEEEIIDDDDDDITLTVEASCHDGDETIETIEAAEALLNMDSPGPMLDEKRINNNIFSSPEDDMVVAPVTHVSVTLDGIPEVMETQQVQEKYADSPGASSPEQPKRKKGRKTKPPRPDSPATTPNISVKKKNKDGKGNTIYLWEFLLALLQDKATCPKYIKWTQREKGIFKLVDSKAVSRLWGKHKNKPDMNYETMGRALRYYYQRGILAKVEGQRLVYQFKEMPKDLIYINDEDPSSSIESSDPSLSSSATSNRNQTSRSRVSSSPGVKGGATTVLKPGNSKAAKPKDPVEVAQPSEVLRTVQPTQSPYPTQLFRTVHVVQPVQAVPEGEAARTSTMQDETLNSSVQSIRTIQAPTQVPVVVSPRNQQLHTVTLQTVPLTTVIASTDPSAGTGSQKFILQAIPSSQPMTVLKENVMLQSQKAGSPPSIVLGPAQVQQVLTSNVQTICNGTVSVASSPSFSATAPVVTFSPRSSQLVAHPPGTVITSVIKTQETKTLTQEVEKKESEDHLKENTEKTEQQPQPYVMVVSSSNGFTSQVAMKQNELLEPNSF
# Summary of the method: as §1
# [6] = biological target: T5, EHF (Homo sapiens, UniProt Q9NZC4 1-300); settings: protein: recombinant; tags: N-terminal GST; dsDNA, one strand shown
# T5 sequence: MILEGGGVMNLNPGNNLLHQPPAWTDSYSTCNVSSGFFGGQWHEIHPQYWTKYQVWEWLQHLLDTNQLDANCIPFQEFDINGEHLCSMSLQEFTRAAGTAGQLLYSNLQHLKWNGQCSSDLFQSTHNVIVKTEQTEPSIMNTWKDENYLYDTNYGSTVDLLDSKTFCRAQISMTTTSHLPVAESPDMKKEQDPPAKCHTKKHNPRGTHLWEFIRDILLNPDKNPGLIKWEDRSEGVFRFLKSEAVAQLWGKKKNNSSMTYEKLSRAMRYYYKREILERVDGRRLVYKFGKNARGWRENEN
# Summary of the method: as §1
# [7] = biological target: SPI1 (Homo sapiens, UniProt P17947 1-270); settings: protein: recombinant; tags: N-terminal GST; dsDNA, one strand shown
# Summary of the method: as §1
# [8] = biological target: SPIB (Homo sapiens, UniProt Q01892 1-262); settings: protein: recombinant; tags: N-terminal GST; dsDNA, one strand shown
# Chain of SPIB (Q01892 whole entry): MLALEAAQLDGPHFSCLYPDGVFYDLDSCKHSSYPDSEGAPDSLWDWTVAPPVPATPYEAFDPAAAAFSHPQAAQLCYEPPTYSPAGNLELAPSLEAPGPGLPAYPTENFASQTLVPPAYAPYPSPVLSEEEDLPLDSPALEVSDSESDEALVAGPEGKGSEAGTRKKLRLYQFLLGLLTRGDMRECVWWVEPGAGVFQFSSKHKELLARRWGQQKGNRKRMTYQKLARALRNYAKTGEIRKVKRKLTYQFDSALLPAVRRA
# Summary of the method: as §1
# [9] = biological target: T6, ELK3 (Homo sapiens, UniProt P41970 1-407); settings: protein: recombinant; tags: N-terminal GST; dsDNA, one strand shown
# T6 sequence: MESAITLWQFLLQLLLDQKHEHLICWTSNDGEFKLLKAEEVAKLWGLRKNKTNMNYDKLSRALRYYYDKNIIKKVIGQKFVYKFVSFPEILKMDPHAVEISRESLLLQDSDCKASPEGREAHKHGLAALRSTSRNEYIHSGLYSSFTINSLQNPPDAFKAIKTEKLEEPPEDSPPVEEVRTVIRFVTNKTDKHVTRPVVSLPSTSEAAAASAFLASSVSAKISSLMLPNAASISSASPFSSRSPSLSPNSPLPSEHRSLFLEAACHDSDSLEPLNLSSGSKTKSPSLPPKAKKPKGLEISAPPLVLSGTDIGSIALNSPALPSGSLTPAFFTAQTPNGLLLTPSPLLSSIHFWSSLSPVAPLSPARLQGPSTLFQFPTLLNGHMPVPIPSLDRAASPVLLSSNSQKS
# Summary of the method: as §1
# [10] = biological target: T7, FEV (Homo sapiens, UniProt Q99581 1-238); settings: protein: recombinant; tags: N-terminal GST; dsDNA, one strand shown
# T7 sequence: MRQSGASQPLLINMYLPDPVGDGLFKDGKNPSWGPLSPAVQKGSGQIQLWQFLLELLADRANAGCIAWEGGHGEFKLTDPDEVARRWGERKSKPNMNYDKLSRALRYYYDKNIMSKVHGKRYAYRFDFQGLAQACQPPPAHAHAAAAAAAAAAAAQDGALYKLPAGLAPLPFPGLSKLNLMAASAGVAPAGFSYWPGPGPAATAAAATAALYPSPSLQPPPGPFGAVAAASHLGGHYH
# Summary of the method: as §1
# [11] = biological target: ETV5 (Homo sapiens, UniProt P41161 1-510); settings: protein: recombinant; tags: N-terminal GST; dsDNA, one strand shown
# Chain of ETV5 (P41161 whole entry): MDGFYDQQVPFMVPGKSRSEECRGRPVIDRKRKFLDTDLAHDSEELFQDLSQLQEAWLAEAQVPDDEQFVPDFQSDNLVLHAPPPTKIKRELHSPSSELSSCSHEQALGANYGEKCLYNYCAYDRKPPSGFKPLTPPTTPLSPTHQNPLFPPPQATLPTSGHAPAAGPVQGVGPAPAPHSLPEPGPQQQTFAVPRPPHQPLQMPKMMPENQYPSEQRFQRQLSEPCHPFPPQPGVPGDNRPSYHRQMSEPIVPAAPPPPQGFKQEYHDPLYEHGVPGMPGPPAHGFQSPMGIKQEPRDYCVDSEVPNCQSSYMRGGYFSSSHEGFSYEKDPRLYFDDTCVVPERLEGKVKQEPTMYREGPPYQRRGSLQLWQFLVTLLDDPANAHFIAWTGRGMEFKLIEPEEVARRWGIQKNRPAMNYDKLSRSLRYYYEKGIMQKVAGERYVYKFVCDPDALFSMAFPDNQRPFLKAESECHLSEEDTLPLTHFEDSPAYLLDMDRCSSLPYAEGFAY
# Summary of the method: as §1
# [12] = biological target: HSF1 (Homo sapiens, UniProt Q00613 1-529); settings: protein: recombinant; tags: N-terminal GST; chain copies: 3; dsDNA, one strand shown
# Chain of HSF1 (Q00613 whole entry): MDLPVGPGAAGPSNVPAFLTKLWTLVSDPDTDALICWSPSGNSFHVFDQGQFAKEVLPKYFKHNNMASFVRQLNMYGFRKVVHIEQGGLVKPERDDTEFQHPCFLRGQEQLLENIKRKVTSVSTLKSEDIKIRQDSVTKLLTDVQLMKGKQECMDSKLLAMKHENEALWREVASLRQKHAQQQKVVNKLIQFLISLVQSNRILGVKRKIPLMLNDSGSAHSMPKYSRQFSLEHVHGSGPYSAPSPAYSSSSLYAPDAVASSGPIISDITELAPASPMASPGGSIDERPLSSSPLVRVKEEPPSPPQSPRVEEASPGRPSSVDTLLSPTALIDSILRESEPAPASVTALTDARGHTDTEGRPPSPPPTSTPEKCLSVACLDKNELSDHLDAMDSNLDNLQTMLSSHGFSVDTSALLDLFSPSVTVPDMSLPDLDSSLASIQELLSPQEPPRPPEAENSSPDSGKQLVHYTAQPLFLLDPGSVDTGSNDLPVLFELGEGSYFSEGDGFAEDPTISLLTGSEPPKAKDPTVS
# Summary of the method: as §1
# [13] = biological target: T8, SPIC (Homo sapiens, UniProt Q8N5J4 1-248); settings: protein: recombinant; tags: N-terminal GST; dsDNA, one strand shown
# T8 sequence: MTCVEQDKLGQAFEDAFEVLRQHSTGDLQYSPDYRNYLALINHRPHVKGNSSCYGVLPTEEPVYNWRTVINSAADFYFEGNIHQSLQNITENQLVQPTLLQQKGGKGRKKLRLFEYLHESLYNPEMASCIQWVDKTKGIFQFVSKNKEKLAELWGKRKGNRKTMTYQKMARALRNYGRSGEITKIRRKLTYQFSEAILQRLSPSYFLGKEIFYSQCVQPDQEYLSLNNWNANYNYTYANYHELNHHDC
# Summary of the method: as §1
# [14] = biological target: ELF4 (Homo sapiens, UniProt Q99607 1-663); settings: protein: recombinant; tags: N-terminal GST; dsDNA, one strand shown
# Chain of ELF4 (Q99607 whole entry): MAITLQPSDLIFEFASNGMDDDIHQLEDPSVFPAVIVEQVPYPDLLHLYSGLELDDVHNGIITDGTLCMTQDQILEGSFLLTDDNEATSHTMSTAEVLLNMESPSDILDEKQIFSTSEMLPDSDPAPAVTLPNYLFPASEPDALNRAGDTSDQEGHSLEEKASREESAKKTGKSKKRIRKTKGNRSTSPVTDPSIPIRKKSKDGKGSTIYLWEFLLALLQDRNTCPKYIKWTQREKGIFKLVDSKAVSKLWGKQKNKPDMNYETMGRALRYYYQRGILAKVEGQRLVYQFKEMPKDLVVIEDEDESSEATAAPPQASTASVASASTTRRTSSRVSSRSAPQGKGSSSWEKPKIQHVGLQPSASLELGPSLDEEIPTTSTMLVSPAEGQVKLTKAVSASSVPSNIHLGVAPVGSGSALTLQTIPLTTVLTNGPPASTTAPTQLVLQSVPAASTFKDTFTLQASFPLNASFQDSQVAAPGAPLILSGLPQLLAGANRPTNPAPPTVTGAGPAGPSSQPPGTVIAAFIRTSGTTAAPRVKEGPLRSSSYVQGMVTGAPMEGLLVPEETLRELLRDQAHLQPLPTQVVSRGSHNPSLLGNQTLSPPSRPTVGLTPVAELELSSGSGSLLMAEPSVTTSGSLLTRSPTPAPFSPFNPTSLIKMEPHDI
# Summary of the method: as §1
# [15] = biological target: T9, ELK4 (Homo sapiens, UniProt P28324-2 1-405); settings: protein: recombinant; tags: N-terminal GST; dsDNA, one strand shown
# T9 sequence: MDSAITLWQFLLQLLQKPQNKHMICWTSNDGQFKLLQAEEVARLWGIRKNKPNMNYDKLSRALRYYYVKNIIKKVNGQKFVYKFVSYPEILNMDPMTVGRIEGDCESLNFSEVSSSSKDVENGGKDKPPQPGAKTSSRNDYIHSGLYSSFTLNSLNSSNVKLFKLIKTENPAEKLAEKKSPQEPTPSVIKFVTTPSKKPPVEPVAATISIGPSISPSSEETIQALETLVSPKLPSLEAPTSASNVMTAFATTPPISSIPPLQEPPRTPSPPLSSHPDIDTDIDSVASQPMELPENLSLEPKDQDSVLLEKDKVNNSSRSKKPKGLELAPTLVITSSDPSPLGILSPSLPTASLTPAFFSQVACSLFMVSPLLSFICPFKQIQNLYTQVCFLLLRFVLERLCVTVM
# Summary of the method: as §1
# [16] = biological target: T10, ETV2 (Homo sapiens, UniProt O00321 1-342); settings: protein: recombinant; tags: N-terminal GST; dsDNA, one strand shown
# T10 sequence: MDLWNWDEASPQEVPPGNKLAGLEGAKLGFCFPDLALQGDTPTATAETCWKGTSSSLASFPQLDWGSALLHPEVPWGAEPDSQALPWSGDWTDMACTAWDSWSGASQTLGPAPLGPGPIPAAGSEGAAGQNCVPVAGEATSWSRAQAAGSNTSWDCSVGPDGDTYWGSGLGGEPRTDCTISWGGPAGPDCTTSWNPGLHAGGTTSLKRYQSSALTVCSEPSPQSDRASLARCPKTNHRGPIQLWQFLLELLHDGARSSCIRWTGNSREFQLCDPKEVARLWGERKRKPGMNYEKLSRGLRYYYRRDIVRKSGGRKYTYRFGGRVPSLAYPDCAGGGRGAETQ
# Summary of the method: as §1
# [17] = biological target: T11, ELF3 (Homo sapiens, UniProt P78545 1-371); settings: protein: recombinant; tags: N-terminal GST; dsDNA, one strand shown
# T11 sequence: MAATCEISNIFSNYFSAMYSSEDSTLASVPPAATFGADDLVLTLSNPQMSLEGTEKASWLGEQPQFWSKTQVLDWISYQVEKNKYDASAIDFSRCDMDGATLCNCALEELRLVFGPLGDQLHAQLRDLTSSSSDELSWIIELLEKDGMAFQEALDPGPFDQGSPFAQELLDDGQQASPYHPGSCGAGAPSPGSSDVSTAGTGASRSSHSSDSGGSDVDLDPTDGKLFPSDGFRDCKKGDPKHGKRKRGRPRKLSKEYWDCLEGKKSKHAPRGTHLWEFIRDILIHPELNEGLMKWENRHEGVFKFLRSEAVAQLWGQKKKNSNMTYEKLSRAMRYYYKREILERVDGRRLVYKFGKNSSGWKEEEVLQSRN
# Summary of the method: as §1
# [18] = biological target: CRX (Homo sapiens, UniProt O43186 1-299); settings: protein: recombinant; tags: N-terminal GST; dsDNA, one strand shown
# Chain of CRX (O43186 whole entry): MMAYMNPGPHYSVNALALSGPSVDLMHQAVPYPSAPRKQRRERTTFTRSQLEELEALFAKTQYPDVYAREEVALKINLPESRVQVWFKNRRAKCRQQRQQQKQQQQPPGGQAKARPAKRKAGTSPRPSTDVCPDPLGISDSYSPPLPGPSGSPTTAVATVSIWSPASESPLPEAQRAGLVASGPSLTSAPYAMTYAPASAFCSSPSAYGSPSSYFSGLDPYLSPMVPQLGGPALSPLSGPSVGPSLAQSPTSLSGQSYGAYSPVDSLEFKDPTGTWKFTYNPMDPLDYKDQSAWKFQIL
# Summary of the method: as §1
# [19] = biological target: ETV1 (Homo sapiens, UniProt P50549 1-477); settings: protein: recombinant; tags: N-terminal GST; dsDNA, one strand shown
# Chain of ETV1 (P50549 whole entry): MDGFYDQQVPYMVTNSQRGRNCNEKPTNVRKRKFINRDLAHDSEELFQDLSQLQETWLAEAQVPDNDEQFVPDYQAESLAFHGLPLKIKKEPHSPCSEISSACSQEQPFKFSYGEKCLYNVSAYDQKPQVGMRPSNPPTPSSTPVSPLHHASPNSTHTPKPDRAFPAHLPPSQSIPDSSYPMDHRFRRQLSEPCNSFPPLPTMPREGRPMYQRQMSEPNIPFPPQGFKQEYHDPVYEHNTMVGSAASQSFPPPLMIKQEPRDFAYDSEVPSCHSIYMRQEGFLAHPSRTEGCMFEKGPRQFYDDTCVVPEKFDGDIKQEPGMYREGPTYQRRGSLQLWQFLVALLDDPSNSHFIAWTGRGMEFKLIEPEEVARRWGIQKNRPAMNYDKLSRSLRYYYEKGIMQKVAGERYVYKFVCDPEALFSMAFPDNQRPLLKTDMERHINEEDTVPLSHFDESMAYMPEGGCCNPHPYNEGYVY
# Summary of the method: as §1
sequence,measurement,setting,value
ACTAGC,binding signal,[1],"1.23 fold enrichment (6-mer frequency, TF over GST control)"
same,binding signal,[2],"1.18 fold enrichment (6-mer frequency, TF over GST control)"
same,binding signal,[3],"1.26 fold enrichment (6-mer frequency, TF over GST control)"
same,binding signal,[4],"1.21 fold enrichment (6-mer frequency, TF over GST control)"
same,binding signal,[5],"1.15 fold enrichment (6-mer frequency, TF over GST control)"
same,binding signal,[6],"1.11 fold enrichment (6-mer frequency, TF over GST control)"
same,binding signal,[7],"1.28 fold enrichment (6-mer frequency, TF over GST control)"
same,binding signal,[8],"1.22 fold enrichment (6-mer frequency, TF over GST control)"
same,binding signal,[9],"1.1 fold enrichment (6-mer frequency, TF over GST control)"
same,binding signal,[10],"1.11 fold enrichment (6-mer frequency, TF over GST control)"
same,binding signal,[11],"1.2 fold enrichment (6-mer frequency, TF over GST control)"
same,binding signal,[12],"1.32 fold enrichment (6-mer frequency, TF over GST control)"
same,binding signal,[13],"1.17 fold enrichment (6-mer frequency, TF over GST control)"
same,binding signal,[14],"1.17 fold enrichment (6-mer frequency, TF over GST control)"
same,binding signal,[15],"1.24 fold enrichment (6-mer frequency, TF over GST control)"
same,binding signal,[16],"1.3 fold enrichment (6-mer frequency, TF over GST control)"
same,binding signal,[17],"1.01 fold enrichment (6-mer frequency, TF over GST control)"
same,binding signal,[18],"1.11 fold enrichment (6-mer frequency, TF over GST control)"
same,binding signal,[19],"1.19 fold enrichment (6-mer frequency, TF over GST control)"

# Reference: publication PMC7862700, “An all-to-all approach to the identification of sequence-specific readers for epigenetic DNA modifications on cytosine”
